# Rows were chosen to be rich in hits. Some 8% of all compounds tested hit in one or more screens of this group.
# FMDV inh – blocks foot and mouth disease virus; FMDV antiviral cell-based qHTS; Potency, µM (top dose mostly 57.9 µM), for the others: top-dose activity change, negative = inhibition, actives largely listed as inhibitors; 410,000 compounds, 1.2% hits; calls by dose curve; tested in HEK293T cells; also: read-out not given here; potency is read from the fitted curve at half-maximal effect; % is scaled to controls: 0 for no effect and ±100 for the full control effect; nearly all actives have a fitted effect of over 45% in size
# HCV inhibitor – blocks hepatitis C virus; Huh7.5.1 HCVcc-Cre infection, luciferase reporter, 44 h; Potency, µM (series often up to 41.8 µM), for the others: at the highest dose activity change, negative = inhibition, hits mostly inhibitors; 340,000 compounds, 3.4% hits; AID 651820; active = well fitted inhibition curve with a large enough effect; inconclusive = small, poorly fitted or top-dose-only effect, or another doubt; inactive = no such curve, though single readings can be large or run the other way; also: potency is read from the fitted curve at half-maximal effect; % is scaled to controls: 0 for no effect and ±100 for the full control effect
#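 Cells seeded at 1,000/well and cultured 4 h, then compounds added followed by HCVcc-Cre virus (~0.5 moi). After 44 h further culture, luciferase substrate was added, plates held 15 min at room temperature, and luminescence read for 15 sec.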
# Lassa entry inh – inhibitors of Lassa virus binding or cell entry; Lassa virus pseudotype entry inhibition, cell reporter; Potency, µM (titrated, usually from 37.9 µM), inactives show top-dose activity change, negative = inhibition, usual class: inhibitors; AID 540256; 300,000 compounds, 1.2% hits; calls by dose curve; tested in HEK293 cells; also: potency is read from the fitted curve at half-maximal effect; % is scaled to controls: 0 for no effect and ±100 for the full control effect; nearly all actives have a fitted effect of over 50% in size
# Marburg entry inh – inhibitors of Marburg virus binding or cell entry; Marburg virus pseudotyped entry inhibition, cell reporter; Potency, µM (titrated, usually from 37.8 µM), inactives show at the highest dose activity change, negative = inhibition, most hits filed as inhibitors; 300,000 compounds, 1.8% hits; calls by dose curve; tested in HEK293 cells; also: potency is read from the fitted curve at half-maximal effect; % is scaled to controls: 0 for no effect and ±100 for the full control effect
# SARS PLP yeast – blocks SARS-CoV papain-like protease in a yeast assay | Potency, µM (titrated, usually from 32.9 µM), for inactives: at the highest dose activity, positive = growth rescue, actives largely listed as activators | 330,000 compounds, 0.19% hits | S. cerevisiae expressing SARS-CoV PLpro, growth rescue | AID 485353; calls by dose curve; also: potency is read from the fitted curve at half-maximal effect; 0% is about no effect; nearly all actives have a fitted effect of over 55% in size
# HCMV inh – inhibitors of human cytomegalovirus. 410,000 compounds, 4.5% hits. activity change, negative = inhibition, % at 57.5 µM. HFF cells, HCMV-luciferase reporter, 72 h; active compounds read low. AID 1259415; in the data active = activity change below about -60%; inconclusive = no clear call, values can overlap the other calls; inactive = above about -39%; also: % is scaled to controls: 0 for no effect and ±100 for the full control effect
#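 Inhibition of viral replication was scored as loss of reporter luminescence in HFFs infected with HCMV-luciferase (MOI 1 PFU/cell) for 72 h; compounds tested at 2 doses, normalized to buffer and Salinomycin controls.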
# Active calls of the source: *; ? = inconclusive; · = no result given; ! = not active in a repeat; [ ] = remark or other dose.
SMILES,FMDV inh,HCV inhibitor,Lassa entry inh,Marburg entry inh,SARS PLP yeast,HCMV inh
O=C(CSc1nc2ccccc2c(=O)n1-c1ccc(F)cc1)Nc1ccc2c(c1)CCC2,0%,?,?,?,5%,-68*
COC(=O)N[C@@H](c1ccccc1)[C@]1(C(C)=O)CCCC1=O,·,·,·,-4%[14.2 µM],·,·
Cc1csc(NC(=O)C2COc3ccccc3O2)n1 (centres undefined),13µM*,-19%,?,4.5µM*,3%,25
COc1ccc(-n2c(-c3ccco3)n[nH]c2=S)cc1,18%,2%,14%,21%,3%,-2
O=C(Nc1ccccc1N1CCOCC1)c1cccc2c(Br)cccc12,-4%,5.6µM*,·,·,0%,?
O=C(NC(=S)Nc1nc(-c2ccc(Br)cc2)cs1)c1ccco1,-11%,2%,28%[46.1 µM],?,-2%,?
O=C(COc1ccccc1-c1nc(-c2ccccc2)no1)Nc1cccc([N+](=O)[O-])c1,-13%,·,-3%[46.1 µM],-7%[46.1 µM],·,12
C=CCN1c2ccccc2[C@]23CCC(=O)N(Cc4ccco4)C2=NC(C(=O)OC)=C(C(=O)OC)[C@H]13,·,·,·,-1%[14.2 µM],·,·
COc1ccccc1Cn1c(C)c(C(=O)NCc2cccc(C)c2)sc1=O,-10%,·,·,·,·,-61*
COC(=O)CN1C(=O)[C@H]2[C@@H](c3ccc(C)o3)N3C(=O)CN(Cc4ccccc4)C(=O)[C@@]3(C)[C@H]2C1=O,-5%,13%,·,·,-1%,-83*
C#CC[C@@]1(C(=O)OC)C=C[C@@H](C)[C@H](c2ccccc2Br)N1C(=O)C(F)(F)F,·,·,·,-2%[14.2 µM],·,·
O=C(O)CCc1cc(I)c(O)c(I)c1,-22%,·,·,·,·,·
CCOC(=O)c1sc(=S)n(-c2ccccc2Cl)c1C,4%,-26%,1%[46.1 µM],?,-2%,-12
CCCC(C)C(=O)Nc1nnc(CCc2ccccc2)s1 (centres undefined),-9%,7%,-17%[46.1 µM],1%[46.1 µM],21%,6
C[C@@H]1O[C@@H](O[C@@H]2C=C3CC[C@@H]4C(CC[C@]5(C)[C@@H](c6ccc(=O)oc6)CC[C@]45O)[C@@]3(C)CC2)[C@H](O)[C@H](O)[C@H]1O (some centres undefined),?,0.56µM*,·,·,3%,-97*
NC(=S)n1[nH]c(-c2ccc([N+](=O)[O-])cc2)c(N=Nc2cccc(Cl)c2)c1=O,?,13µM*,?,?,0%,-101*
COc1ccc(OCC(O)Cn2c(NCCO)nc3c2c(=O)n(C)c(=O)n3C)cc1 (centres undefined),?,·,-24%[46.1 µM],?,·,-36
CCC1CSC(Nc2ccc(C(=O)/C=C/c3ccc(Br)cc3)cc2)=N1 (centres undefined),?,?,?,?,-54%,-36
CC1=NN(c2cccc(C(=O)O)c2)C(=O)/C1=C\C=C\c1ccco1,-20%,10%,-4%,?,9%,-36
COc1cccc(Cn2c3ccc(NC(=O)CCc4ccc(F)cc4)cc3c(=O)n2C)c1,-26%,·,·,·,·,-85*
O=C1CSc2ccc(C(=O)NCCc3ccc(Cl)cc3Cl)cc2N1,-26%,?,·,·,1%,0
Cc1c(CN2CCOc3ccc(C(C)(O)COc4ccccc4)cc3C2)cnn1C (centres undefined),-13%,·,·,·,·,·
COc1cc2c(C(=O)N(C)c3cc(Cl)ccc3OC)cn(CC(C)C)c(=O)c2cc1OC,0%,·,-27%[46.1 µM],?,·,-61*
O=C(Nc1nnc(N2CCCCCC2)s1)Nc1ccccc1C(F)(F)F,28%,·,·,0%[46.1 µM],·,148
CC1=C(C(=O)Nc2ccccc2)C(c2ccco2)NC(=O)N1 (centres undefined),-21%,8%,0%,10%,·,-97*
CCCCOCCCNCC(=O)Nc1ccc(S(N)(=O)=O)cc1,-10%,-4%,-2%,8%[46.1 µM],0%,48
CCN(CC)S(=O)(=O)c1cccc(NC(=O)Nc2cccc(C(F)(F)F)c2)c1,18µM*,2µM*,16µM*,15µM*,-2%,·
CCN(CC)CCn1c(NCc2ccc(OC)cc2)nc2ccccc21,-20%,?,-22%,?,·,-100*
CC(NC(=O)CSc1nc2c(c(C(F)(F)F)n1)CCc1ccccc1-2)c1ccccc1 (centres undefined),?,13µM*,?,?,3%,?
